Reference: PubChem BioAssay (EPA / NIEHS)
“And” between values parts separate entries of the source, which are not always exact repeats. Equal entries are not always repeated. Records with an inconclusive call do not appear. The source made the active and inactive calls. Rule for the calls, unless noted: active = hit-call score of the fitted dose curve at least 0.9, where 1 is the maximum; inactive = score below 0.9.

Legend:
[1] = ACEA_ER_80hr: ACEA Biosciences xCELLigence Real-Time Cell Analysis on Estrogen Receptor Agonism for Proliferation (AID 2282667; active = hit-call score of the fitted dose curve at least 0.9, where 1 is the maximum); conditions: T47D proliferation, impedance (xCELLigence), 80 h
How it was run: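 T-47D cells monitored by electrical impedance (xCELLigence) with compound present throughout; 80 h timepoint, positive-direction fitting versus DMSO. Eight-point 1:4 dilutions from 100 uM final, duplicate plates.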

[2] = APR_HepG2_CellCycleArrest_24hr: Apredica 24-hour HepG2 Assay for Cell Cycle Arrest (AID 2282905); conditions: imaging, actives raise or lower the signal;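 note: cell cycle arrest scored as ratio of 2N to 4N nuclear DNA content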
How it was run: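 HepG2, 24 hr dosing, 10-pt 0.39–200 uM in duplicate, 0.5% DMSO. Fixed 3.7% formaldehyde, permeabilized 0.5% Triton X-100, Hoechst 33342 2 ug/mL. Imaged 20x; nuclear DNA content quantified; bidirectional fit vs DMSO.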

[3] = APR_HepG2_NuclearSize_24hr: Apredica 24-hour HepG2 Assay for Nuclear Size (AID 2282907); conditions: high-content imaging, actives raise or lower the signal
How it was run: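 HepG2, 24 hr dosing, 10-pt 0.39–200 uM, duplicates, 0.5% DMSO final; 3.7% formaldehyde fix, 0.5% Triton X-100; Hoechst 33342 nuclear stain; ArrayScan HCS, Cell Cycle analysis → nuclear size; bidirectional fit vs DMSO.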

[4] = APR_HepG2_CellLoss_24hr: Apredica 24-hour HepG2 Assay for Cell Loss (AID 2282908); conditions: high-content imaging;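 for AC50: fit in both directions so a hit may be cell loss or gain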
How it was run: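 10-pt dose, 0.39–200 uM, n=2/plate; DMSO 0.5% v/v final as negative control. Fix 3.7% formaldehyde 30 min RT, permeabilize 0.5% Triton X-100, stain Hoechst 33342 2 ug/mL, image 20x. Nuclear count, bidirectional fit vs DMSO.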

[5] = APR_HepG2_MicrotubuleCSK_24hr: Apredica 24-hour HepG2 Assay for Microtubule CSK Stabilty (AID 2282909); conditions: HepG2 microtubule cytoskeleton imaging, actives raise or lower the signal
How it was run: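 Human liver HepG2, 24 h dosing, 0.39–200 uM ×10 conc, dup, 0.5% DMSO. 3.7% formaldehyde fix, 0.5% Triton perm, anti-alpha-tubulin (1:200)/Cy5 secondary + Hoechst. HCS imaging, 6 fields/well; gain/loss fit vs DMSO.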

[6] = APR_HepG2_MitoticArrest_24hr: Apredica 24-hour HepG2 Assay for Mitotic Arrest (AID 2282910); conditions: high-content imaging, actives raise or lower the signal
How it was run: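 HepG2 cells, 24 h exposure at 0.39-200 uM (10 concentrations, duplicate, 0.5% DMSO). Fixed, stained for phospho-histone H3 with Hoechst; imaged by high-content microscopy, bidirectional fit versus DMSO.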

[7] = APR_HepG2_MitoMembPot_24hr: Apredica 24-hour HepG2 Assay for Mitochondrial Membrane Potential (AID 2282911); conditions: imaging, actives raise or lower the signal
How it was run: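 HepG2 cells exposed 24 h to 0.39–200 uM compounds in duplicate, 0.5% v/v DMSO final. MitoTracker Red CMXRos 250 nM loaded 30 min before formaldehyde fixation; high-content imaging at 20x, bidirectional fit versus DMSO.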

[8] = APR_HepG2_MitoMass_24hr: Apredica 24-hour HepG2 Assay for Mitochondrial Mass (AID 2282912); conditions: high-content imaging, actives raise or lower the signal
How it was run: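 Mitochondrial mass is read as MitoTracker Red fluorescence intensity from automated imaging, with bidirectional curve fitting relative to DMSO. HepG2 cells received compound (0.39–200 uM, 0.5% DMSO final) for 24 hr and were dye-loaded (250 nM, 30 min) before formaldehyde fixation.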

[9] = APR_HepG2_p53Act_24hr: Apredica 24-hour HepG2 Assay for p53 Activation (AID 2282913); conditions: high-content imaging, actives raise or lower the signal;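 note: p53 protein immunofluorescence averaged per cell in HepG2 with Hoechst nuclei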
How it was run: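 HepG2 cells exposed 24 h to compounds at 0.39–200 uM in duplicate, 0.5% v/v DMSO final; fixed, permeabilized, stained with anti-p53 antibody and Hoechst 33342; fluorescence imaging; bidirectional curve fit versus DMSO.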

[10] = APR_HepG2_CellCycleArrest_72hr: Apredica 72-hour HepG2 Assay for Cell Cycle Arrest (AID 2282914); conditions: high-content imaging, actives raise or lower the signal
How it was run: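 HepG2 cells exposed 72 h in duplicate to 0.39–200 uM compound, 0.5% DMSO final. Formaldehyde-fixed, Hoechst 33342-stained nuclei imaged at 20x, six fields per well; DNA content per valid cell quantified by cell-cycle image analysis, bidirectional fit versus DMSO.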

[11] = APR_HepG2_CellLoss_72hr: Apredica 72-hour HepG2 Assay for Cell Loss (AID 2282915); conditions: high-content imaging
How it was run: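 HepG2 cells exposed 72 h to compound at 0.39–200 uM (10 concentrations, duplicate) in 0.5% DMSO. Fixed with 3.7% formaldehyde and Hoechst 33342-stained. Imaged at 20x; nuclear count gives cell number, fitted bidirectionally versus DMSO.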

[12] = APR_HepG2_P-H2AX_72hr: Apredica 72-hour HepG2 Assay for H2AX Phosphorylation (AID 2282916); conditions: imaging, actives raise or lower the signal;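 note: phospho-histone H2A.x immunostain intensity per cell marking DNA damage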
How it was run: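 HepG2; cpd 0.39–200 uM ×10 conc, duplicates; 0.5% DMSO; 72 hr. Fix 3.7% formaldehyde 30 min RT, 0.5% Triton X-100 10 min. Anti-phospho-H2A.x 1:200 + Hoechst 2 ug/mL, 60 min RT; ArrayScan imaging.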

[13] = APR_HepG2_MitoMembPot_72hr: Apredica 72-hour HepG2 Assay for Mitochondrial Membrane Potential (AID 2282917); conditions: imaging, actives raise or lower the signal
How it was run: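 HepG2 cells dosed 72 hr with compound at 0.39–200 uM in duplicate, 0.5% v/v DMSO final. Mitochondria stained with 250 nM MitoTracker Red CMXRos for 30 min before formaldehyde fixation, imaged by high-content fluorescence; bidirectional fit versus DMSO.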

[14] = APR_HepG2_MitoticArrest_72hr: Apredica 72-hour HepG2 Assay for Mitotic Arrest (AID 2282918); conditions: high-content imaging, actives raise or lower the signal
How it was run: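 HepG2 cells treated 72 h at 0.39–200 uM, 0.5% DMSO final; formaldehyde-fixed, stained with Hoechst 33342 and phospho-histone H3 antibody, imaged by high-content fluorescence; bidirectional fit versus DMSO.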

[15] = APR_HepG2_MicrotubuleCSK_72hr: Apredica 72-hour HepG2 Assay for Microtubule CSK Stabilty (AID 2282919); conditions: HepG2 microtubule cytoskeleton, high-content imaging, actives raise or lower the signal
How it was run: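 HepG2 cells were exposed 72 hr to compound at 0.39–200 uM in duplicate (0.5% DMSO final), then fixed and permeabilized. Alpha-tubulin immunofluorescence was imaged by high-content microscopy, with bidirectional fitting against DMSO and taxol as positive control.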

[16] = APR_HepG2_P-H2AX_24hr: Apredica 24-hour HepG2 Assay for H2AX Phosphorylation (AID 2282920); conditions: high-content imaging, actives raise or lower the signal
How it was run: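 HepG2 cells dosed 24 h at 0.39–200 uM (10 points, duplicate, 0.5% DMSO final). Formaldehyde-fixed and permeabilized, then immunostained for phospho-H2A.x with Hoechst. Fluorescence quantified by high-content imaging, fitted bidirectionally versus DMSO.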

[17] = APR_HepG2_StressKinase_72hr: Apredica 72-hour HepG2 Assay for Stress Kinase (AID 2282921); conditions: HepG2 stress kinase (phospho-c-Jun) imaging, actives raise or lower the signal
How it was run: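 Dose 0.39–200 uM (10 pts, duplicate), 0.5% DMSO; 72 h; fix 3.7% formaldehyde 30 min RT; Triton permeabilize; anti-phospho-c-Jun/Cy3 + Hoechst 60 min RT; image 20x; fit gain/loss vs DMSO.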

[18] = APR_HepG2_StressKinase_24hr: Apredica 24-hour HepG2 Assay for Stress Kinase (AID 2282922); conditions: HepG2 stress kinase (phospho-c-Jun) imaging, actives raise or lower the signal
How it was run: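 HepG2 cells exposed 24 h to 0.39–200 uM compound in duplicate (0.5% v/v DMSO final). Cells fixed in 3.7% formaldehyde, permeabilized and immunostained for phospho-c-Jun; read by high-content fluorescence imaging, fitted bidirectionally against DMSO.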

[19] = APR_HepG2_p53Act_72hr: Apredica 72-hour HepG2 Assay for p53 Activation (AID 2282923); conditions: high-content imaging, actives raise or lower the signal;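 note: average cellular p53 protein immunofluorescence intensity in HepG2 cells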
How it was run: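 10-pt conc. 0.39–200 uM, duplicate, 0.5% DMSO; 72 hr exposure; 3.7% formaldehyde fix, 0.5% Triton perm; sheep anti-p53/Cy5 + Hoechst; ArrayScan 20x, 6 images/well; gain/loss fit vs DMSO.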

[20] = APR_HepG2_MitoMass_72hr: Apredica 72-hour HepG2 Assay for Mitochondrial Mass (AID 2282924); conditions: high-content imaging, actives raise or lower the signal;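 note: MitoTracker Red CMXRos stain intensity per cell imaged as mitochondrial mass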
How it was run: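 HepG2 cells dosed 72 hr at 0.39–200 uM (0.5% DMSO), in duplicate. MitoTracker Red CMXRos 250 nM loaded 30 min before formaldehyde fixation; high-content fluorescence imaging, bidirectional fit versus DMSO.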

Measured: AC50

CC(=O)CC(C)(C)O
active: [1] 16.2 µM | [2] 39.2 nM | [4] 19.8 µM | [5] 41.5 nM | [6] 0.0402 µM | [8] 8.56 µM | [9] 0.106 µM | [10] 32.1 µM | [11] 11 µM | [12] 0.032 µM | [14] 0.45 µM | [15] 0.0173 µM | [16] 19.8 µM | [18] 100 µM | [19] 0.0395 µM
inactive: [3] | [7] | [13] | [17] | [20]

Cc1cc(CCN2CCN(c3nsc4ccccc34)CC2)cc2c1NC(=O)CC2(C)C
active: [4] 28.6 µM | [6] 15.7 µM | [8] 22.2 µM | [9] 18.2 µM | [11] 30.9 µM | [12] 11.2 µM | [14] 39.7 µM | [15] 37.6 µM | [16] 22 µM | [19] 33.8 µM | [20] 29 µM
inactive: [1] | [2] | [3] | [5] | [7] | [10] | [13] | [17] | [18]

CCCCCCC(=O)O
inactive: all assays above

CC[C@H](c1ccc(O)cc1)[C@@H](CC)c1ccc(O)cc1
active: [1] 6.89 nM and 5.23 nM and 2.6 nM | [7] 48.5 nM
inactive: all other assays above

CCCCCCCCCCCCc1ccccc1S(=O)(=O)O
active: [4] 116 µM | [6] 106 µM | [9] 120 µM | [11] 149 µM | [12] 111 µM | [14] 107 µM | [16] 119 µM | [17] 112 µM | [19] 106 µM | [20] 120 µM
inactive: all other assays above

C=C(C)C(=O)OCCC(F)(F)C(F)(F)C(F)(F)C(F)(F)C(F)(F)C(F)(F)F
inactive: all assays above

COc1cc(CCC(=O)CC(=O)CCc2ccc(O)c(OC)c2)ccc1O
active: [12] 96.6 µM | [14] 166 µM | [19] 145 µM
inactive: all other assays above

Cc1cc(C)c(O)c(C)c1
inactive: all assays above

Nc1cccc2c(N)cccc12
active: [4] 51.8 µM | [6] 70.1 µM | [9] 96.2 µM | [11] 83.1 µM | [12] 36.4 µM | [13] 17.3 µM | [14] 77 µM | [16] 42.9 µM | [17] 39.9 µM | [19] 67.5 µM
inactive: [1] | [2] | [3] | [5] | [7] | [8] | [10] | [15] | [18] | [20]
